Our source for the growth values is PubChem BioAssay (NCI).

About 83,000 compounds went through this panel and 20% of them were active in at least one assay; those are over-represented in the sample as a whole.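 A percent growth of 40 corresponds to 60% growth inhibition; 0 means no net growth; -100 means all cells died. Active threshold: below 10.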 Unmarked numbers belong to inactive results. The source made the active and inactive calls.

Test systems include HCT-15 colon; HT29 colon; SNB-75 CNS; SNB-19 CNS; U251 CNS; PC-3 prostate; SK-MEL-5 melanoma; UACC-62 melanoma; LOX IMVI melanoma; SK-MEL-28 melanoma.
Assay in all cases: NCI-60 one-dose screen, 48 h (100 = growth as untreated, 0 = no growth, -100 = all killed)
What all share (conditions): 10 µM unless noted

Take `O=C1Nc2ccccc2/C1=C\c1ccc(OCC(=O)c2ccc(Br)cc2)cc1`: the growth is 45.4% in the experiment with HCT-15 colon; 82.7% with HT29 colon; 79.6% in the experiment with SNB-75 CNS; 79.6% in the experiment on SNB-19 CNS; 71.5% in the experiment on U251 CNS; 62.4% with PC-3 prostate. Also, the growth was 28.9% in the experiment on SK-MEL-5 melanoma, 52.6% in the experiment on UACC-62 melanoma, 28.9% in the experiment with LOX IMVI melanoma and 80.2% in the experiment with SK-MEL-28 melanoma.

As for `COc1cc(CNC(=O)[C@]23CCC(C)(C)CC2C2=CCC4[C@@]5(C)CCC(OC(C)=O)C(C)(C)C5CC[C@@]4(C)[C@]2(C)CC3)ccc1OCc1cn(-c2ccc(Cl)cc2Cl)nn1` (stereo not given in full), the growth in the experiment with HCT-15 colon was 111%; with HT29 colon, 98%; with SNB-75 CNS, 118%; with SNB-19 CNS, 89.8%; in the experiment with U251 CNS, 104%; in the experiment with PC-3 prostate, 98.3%. In addition, the growth with SK-MEL-5 melanoma is 103%; in the experiment with UACC-62 melanoma, 81.4%; in the experiment with LOX IMVI melanoma, 98.3%; in the experiment on SK-MEL-28 melanoma, 117%.

With `N#Cc1ccc(C(=O)CSc2nc3c(c(Nc4ccc(S(N)(=O)=O)cc4)n2)CCC3)cc1`, the growth in the experiment with HCT-15 colon was 49.9%; with HT29 colon, 55.8%; in the experiment on SNB-75 CNS it was 8.38% (active); in the experiment with SNB-19 CNS, -13.3% (active); in the experiment with U251 CNS, -85.2% (active); in the experiment with PC-3 prostate, 65.3%. Besides, the growth with SK-MEL-5 melanoma was 71.9%; in the experiment on UACC-62 melanoma it was 83.1%; with LOX IMVI melanoma, 1.66% (active); in the experiment with SK-MEL-28 melanoma, 48.5%.

For the compound `O=C(/C=C1\C(=O)N(Cc2ccccc2)c2ccccc21)c1cc2ccccc2oc1=O`, the growth with HCT-15 colon is 31.8%; with HT29 colon it was 113%; in the experiment with SNB-75 CNS it was 88%; with SNB-19 CNS, 102%; with U251 CNS it was 98.4%; with PC-3 prostate it was 90.7%. Also, the growth in the experiment with SK-MEL-5 melanoma was 90.2%; in the experiment on UACC-62 melanoma, 79.5%; in the experiment with LOX IMVI melanoma, 85.2%; with SK-MEL-28 melanoma, 92.1%.

With `COC(=O)c1cc(C(=O)C(F)(F)F)n2c3ccccc3c3ccccc3c12`, the growth in the experiment on HCT-15 colon is 93.8%; in the experiment on HT29 colon it was 96.1%; in the experiment with SNB-75 CNS, 6.37% (active); in the experiment with SNB-19 CNS it was 67.8%; in the experiment on U251 CNS it was 70.1%; with PC-3 prostate, 66.8%. The growth in the experiment on SK-MEL-5 melanoma was 95.8%; in the experiment on UACC-62 melanoma it was 69.3%; in the experiment with LOX IMVI melanoma, 77.2%; with SK-MEL-28 melanoma it was 111%.

For `FC(F)(F)c1cc2c(Cl)ncnc2n1CCN1CCCCC1`, the growth with HCT-15 colon is -30.7% (active); in the experiment on HT29 colon it was 56.2%; in the experiment with SNB-75 CNS it was 13.6%; in the experiment on SNB-19 CNS, -35.3% (active); in the experiment on U251 CNS, 81.8%; in the experiment on PC-3 prostate, 55.8%. Also, the growth in the experiment on SK-MEL-5 melanoma was 83.2%; in the experiment with UACC-62 melanoma, 50.8%; in the experiment on LOX IMVI melanoma, -88.8% (active); in the experiment with SK-MEL-28 melanoma it was 52.5%.

On to `COc1cc(C2CC(c3ccc(S(=O)(=O)NCCNc4nc(N(C)C)nc(N5CCOCC5)n4)cc3)=Nc3c(N)nc(N)nc3N2)cc(OC)c1OC` (stereo not given), for which the growth with HCT-15 colon was 93.8%; with HT29 colon, 99.8%; in the experiment with SNB-75 CNS, 102%; in the experiment on SNB-19 CNS, 96.2%; in the experiment with U251 CNS, 97.5%; in the experiment on PC-3 prostate, 96.3%. Further, the growth in the experiment with SK-MEL-5 melanoma was 91.4%; in the experiment on UACC-62 melanoma it was 93.7%; in the experiment with LOX IMVI melanoma, 94.3%; with SK-MEL-28 melanoma, 100%.

For the compound `COc1sc(/C=N/NC(=O)c2[nH]c3ccc(Br)cc3c2-c2ccccc2)cc1Cl`, the growth in the experiment with HCT-15 colon was -26.2% (active); in the experiment on HT29 colon it was -52.8% (active); in the experiment with SNB-75 CNS it was 42%; in the experiment with SNB-19 CNS it was -46% (active); with U251 CNS, -40.7% (active); in the experiment with PC-3 prostate, 4.59% (active). Also, the growth is -91.1% (active) in the experiment on SK-MEL-5 melanoma, -30.6% (active) in the experiment with UACC-62 melanoma, -91.7% (active) in the experiment on LOX IMVI melanoma and -33.1% (active) in the experiment with SK-MEL-28 melanoma.

As for `N#Cc1c(-c2ccc(F)cc2)nc(SCc2ccc(F)cc2)nc1N1CCNCC1`, the growth in the experiment with HCT-15 colon was -42.8% (active); with HT29 colon it was -79.1% (active); with SNB-75 CNS it was 19.3%; in the experiment on SNB-19 CNS it was 49.6%; in the experiment with U251 CNS it was -95.5% (active); with PC-3 prostate, 11.3%. The growth with SK-MEL-5 melanoma was -67.4% (active); in the experiment on UACC-62 melanoma, -91.6% (active); in the experiment on LOX IMVI melanoma it was -100% (active); in the experiment with SK-MEL-28 melanoma, -97.6% (active).

Turning to `CC1=C(C(=O)OCc2ccccc2)C(c2ccc(N(C)C)cc2)n2c(nc3ccccc32)N1` (stereo not given), the growth with HCT-15 colon was 71.4%; in the experiment on HT29 colon, 100%; in the experiment with SNB-75 CNS it was 61.2%; in the experiment with SNB-19 CNS, 86.2%; with U251 CNS, 90.4%; with PC-3 prostate, 80.8%. In addition, the growth in the experiment on SK-MEL-5 melanoma is 71.7%; with UACC-62 melanoma it was 42%; in the experiment with LOX IMVI melanoma it was 75.7%; in the experiment on SK-MEL-28 melanoma, 79.9%.

For the compound `N#C/C(=C/c1ccc(Cl)cc1)c1nnc(NC(=O)c2ccc(-n3c(=O)[nH]c4ccccc4c3=O)cc2)s1`, the growth is 95.2% in the experiment with HCT-15 colon; 68.8% in the experiment with HT29 colon; 53.3% in the experiment with SNB-75 CNS; 51.8% with SNB-19 CNS; 27.1% in the experiment with U251 CNS; 76.2% in the experiment on PC-3 prostate. Besides, the growth in the experiment on SK-MEL-5 melanoma was 27.7%; in the experiment with UACC-62 melanoma it was 67.2%; with LOX IMVI melanoma, 41.8%; with SK-MEL-28 melanoma it was 74.9%.

As to `O=S(=O)(c1nc(-c2ccc(Br)cc2)oc1-c1ccc(Cl)cc1)N1CCCC(O)C1` (stereo not given), the growth in the experiment on HCT-15 colon is 42.6%; in the experiment with HT29 colon, 11.2%; in the experiment on SNB-75 CNS it was 94.6%; in the experiment on SNB-19 CNS, 62%; in the experiment on U251 CNS, 64.8%; in the experiment with PC-3 prostate, 28.2%. For the same compound, the growth is 82.6% in the experiment on SK-MEL-5 melanoma, 53.8% in the experiment on UACC-62 melanoma, 4.05% (active) with LOX IMVI melanoma and 79.4% with SK-MEL-28 melanoma.
